Screening data from PubChem BioAssay.
HCV inh: qHTS Assay for Inhibitors of Hepatitis C Virus (HCV); Huh7.5.1 HCVcc-Cre infection, luciferase reporter, 44 h; AID 651820, 2012; 3.4% of 340,000 active; Potency, µM (highest dose often 41.8 µM), usual class: inhibitors; active = well fitted inhibition curve with a large enough effect; inconclusive = small, poorly fitted or top-dose-only effect, or another doubt; inactive = no such curve, though single readings can be large or run the other way
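A cell-based infection assay in which seeded cells (1,000 per well) receive test compound after 4 h, are inoculated with HCVcc-Cre at approximately 0.5 moi, and are incubated 44 h before luminescence detection.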
VACV Venus inh: qHTS for Stage-Specific Inhibitors of Vaccinia Orthopoxvirus: Venus Reporter Primary qHTS | Vaccinia virus Venus reporter expression, fluorescence | Potency, µM (top dose mostly 36.5 µM), actives largely listed as inhibitors | 0.46% of 330,000 active; calls by dose curve; tested in A549 cells; also: nearly all actives have a fitted effect of over 30% in size
Vaccinia mCherry: qHTS for Stage-Specific Inhibitors of Vaccinia Orthopoxvirus: mCherry Reporter Primary qHTS | Vaccinia virus mCherry reporter infection, fluorescence | Potency, µM (doses to about 36.5 µM), most hits filed as inhibitors | 0.63% of 310,000 active | AID 720579, 2013; calls by dose curve; tested in A549 cells; also: nearly all actives have a fitted effect of over 35% in size
Each line names hits and unclear results; the compound was inactive in the other large screens. Rows were chosen to be rich in hits. Some 3.3% of all compounds tested hit in one or more screens of this group.

COC(=O)[C@@H]1C[C@H](NC(=O)c2ccccn2)CN1Cc1cccc2ccccc12	none (no result: HCV inh)
O=C(Nc1ccc(Cl)cc1)N1CCN(c2ccc3nnc(-c4ccc(F)cc4)n3n2)CC1	HCV inh inconclusive, VACV Venus inh 11µM, Vaccinia mCherry inconclusive
C/C(=N\NC(=O)c1ccoc1C)c1ccc(Cl)s1	none (no result: VACV Venus inh, Vaccinia mCherry)
NC(=O)c1ccc(NC(=O)CSc2nnc(-c3cccnc3)n2Cc2ccco2)cc1	none (no result: VACV Venus inh, Vaccinia mCherry)
COc1cc(-c2noc(-c3ccc(N4CCOCC4)c([N+](=O)[O-])c3)n2)cc(OC)c1OC	none (no result: HCV inh)
COCCCN(C(=O)Cc1coc2cc(C)c(C)cc12)c1c(N)n(Cc2ccccc2)c(=O)[nH]c1=O	none
Cn1c(N=Nc2ccccc2)nc2ccccc21	HCV inh inconclusive
Cn1c2ccccc2c(=O)c2cc(C#Cc3cccc(N)c3)ccc21	HCV inh inconclusive
Cn1c2ccccc2c2cc(C(=O)N3CCOc4ccc(C(C)(O)CCn5cccn5)cc4C3)ccc21 (stereo not drawn)	none (no result: HCV inh)
Cc1ccc(C(=O)N/C(=C\c2ccc(-c3ccc(Cl)cc3)o2)C(=O)NCCCN(C)C)cc1	HCV inh inconclusive, VACV Venus inh 13µM, Vaccinia mCherry inconclusive
COc1ccc(N(C(=O)Cc2cccs2)C(C(=O)NC2CCCC2)c2ccncc2)cc1OC (stereo not drawn)	none
COc1cc(NC(=O)c2cc(-c3cccc(O)c3)on2)cc(OC)c1OC	HCV inh 11.2µM, Vaccinia mCherry inconclusive
CN1CCN(C(=O)CCN2C(=O)/C(=C/c3ccc(F)cc3)SC2=S)CC1	HCV inh inconclusive
COc1cnc(-c2ccccn2)nc1Sc1cccc(Cl)c1	HCV inh 7.08µM (no result: VACV Venus inh, Vaccinia mCherry)
COc1cccc(Nc2nc(-c3cccs3)nc3ccccc23)c1	HCV inh inconclusive, VACV Venus inh inconclusive
O=C(NCC(O)c1ccccc1)c1ccc(Cl)c(S(=O)(=O)N2CCCC2)c1 (stereo not drawn)	HCV inh inconclusive
C#CCN(C[C@H]1[C@H](OC(=O)NCC2CCCCC2)[C@H](OC(=O)NCC2CCCCC2)C[C@@H](C(=O)OC)[C@H]1C(=O)OC)S(=O)(=O)c1ccc(C)cc1	VACV Venus inh inconclusive (no result: HCV inh)
O=[N+]([O-])c1ccc(NCc2ccc(Cl)cc2)c2ccncc12	HCV inh 6.3µM
Cc1ccc(NC(=O)c2ccc(NS(=O)(=O)c3cccc4cccnc34)cc2)cc1	HCV inh 10µM, Vaccinia mCherry inconclusive
CCN(CCCNC(=O)c1cc(Nc2ccc(OC)cc2OC)nc2ccccc12)c1cccc(C)c1	none (no result: HCV inh)
COc1ccc(N2CCN(c3nc(-c4cccs4)nc4ccccc34)CC2)cc1	HCV inh 11.2µM
Cc1[nH]c2c(C)cccc2c(=O)c1CN1CCCCCC1	none (no result: VACV Venus inh, Vaccinia mCherry)
COc1cccc(OCc2cc(C(=O)N3CCN(C)C(c4ccccc4)C3)no2)c1 (stereo not drawn)	none (no result: VACV Venus inh, Vaccinia mCherry)
Cc1ccc(-c2c(CN3CCN(c4cccc(C(F)(F)F)c4)CC3)csc2C)cc1	none (no result: HCV inh)
CCN(Cc1ccccc1)S(=O)(=O)c1ccc(C(=O)N(CCCN(C)C)c2nc3cc(OC)ccc3s2)cc1	HCV inh 25.1µM, VACV Venus inh inconclusive
O=C(Nc1ccc(Cl)cc1)c1cc2nc(-c3ccco3)cc(C(F)(F)F)n2n1	HCV inh inconclusive
COC(=O)Cn1c(=O)c2cccn2c2cccnc21	none (no result: HCV inh)
N#Cc1ccc(COC(=O)c2cnc(Cl)c(Cl)c2)cc1	HCV inh inconclusive
CC(=O)c1cccc(NC(=O)c2cc3c(s2)-c2c(C)cccc2OC3)c1	VACV Venus inh 20µM, Vaccinia mCherry 11µM (no result: HCV inh)
COc1ccc(OCC(=O)Nc2ccc(N3CCN(C(=O)c4ccco4)CC3)cc2)cc1	none
COc1cccc(CNc2cc(C)nc3nc(-c4ccc(C)cc4)nn23)c1	none (no result: HCV inh)
Cc1ccc(-n2nc3c(N4CCC(C(=O)N5CCCCCC5)CC4)nnc(C)c3c2C)cc1	none (no result: VACV Venus inh, Vaccinia mCherry)
O=C(Cn1ncc(Cl)c(Cl)c1=O)N1CCN(Cc2ccccc2)CC1	HCV inh 3.5µM (no result: VACV Venus inh, Vaccinia mCherry)
COc1ccc(-c2nc(C)ncc2-c2ccccc2)c(O)c1	none (no result: VACV Venus inh, Vaccinia mCherry)
COc1cccc(-c2nc3cc4c(cc3cc2CN(C(=O)c2csc(C)n2)C2CC2)CCC4)c1OC	Vaccinia mCherry inconclusive (no result: HCV inh)
CN(C)S(=O)(=O)c1cccc(-c2csc(N/N=C/c3ccco3)n2)c1	HCV inh inconclusive, Vaccinia mCherry inconclusive
CN(CCc1ccccc1)C(=O)c1ccc(NC(=O)Cc2ccc(NC(=O)C3CCN(C(=O)C4CCC4)CC3)cc2)cc1	none
Cc1ccc(NCc2ccc(O)c3ncccc23)cc1	HCV inh 5.6µM
O=C(NCc1ccccn1)c1ccc(Cl)c(S(=O)(=O)N2CCCCCC2)c1	HCV inh 11µM, Vaccinia mCherry inconclusive
CCC(Cc1ccccc1)NC(=O)CN1C(=O)CSc2ncccc21 (stereo not drawn)	HCV inh 13µM
CN(C)CC(C)(O)c1ccc2c(c1)CN(C(=O)c1ccc(-n3cccn3)cc1)CCO2 (stereo not drawn)	none (no result: HCV inh)
COC(=O)c1ccc(SCC(=O)NCc2ccccc2)c([N+](=O)[O-])c1	HCV inh 14.1µM
N#Cc1c2ccc(OCC(N)=O)cc2n2ccccc12	HCV inh 13µM (no result: VACV Venus inh, Vaccinia mCherry)
CCOC(=O)C1CCN(C(=O)C2CCCN2S(=O)(=O)c2ccc(Cl)cc2)CC1 (stereo not drawn)	none (no result: HCV inh)
CNc1nc(N2CCCN(C)CC2)nc2cc(OC)c(OC)cc12	none (no result: HCV inh)
CC1CN(c2nc3ccccn3c(=O)c2C=O)CC(C)O1 (stereo not drawn)	none (no result: VACV Venus inh, Vaccinia mCherry)
Cc1cc2n(n1)C(c1c[nH]c3ccccc13)Nc1ccccc1-2 (stereo not drawn)	HCV inh 4µM, Vaccinia mCherry inconclusive
COCCN(Cc1ccco1)C(=O)C1CCCN(c2ncnc3c2nc2n3CCCCC2)C1 (stereo not drawn)	none
CC1CCN(S(=O)(=O)c2cccc(C(=O)NNC(=O)c3ccco3)c2)CC1	none
COc1ccc(C2Nc3ccccc3-c3cc(C)nn32)cc1OC (stereo not drawn)	none (no result: HCV inh)
Cn1cnc([N+](=O)[O-])c1Oc1ccccc1	HCV inh inconclusive, VACV Venus inh inconclusive, Vaccinia mCherry 28µM
COc1ccccc1-n1c(SCC(=O)NC2CC2)nc2ccccc2c1=O	none (no result: VACV Venus inh, Vaccinia mCherry)
COC(=O)N/N=C/c1cccc([N+](=O)[O-])c1	none
CC(=O)NCCNc1nc2c(-c3ccc(C)cc3)nnn2c2ccccc12	none (no result: HCV inh)
c1cncc(Nc2nc(-c3cccs3)cs2)c1	HCV inh 3.16µM (no result: VACV Venus inh, Vaccinia mCherry)
O=C(Cn1ncc2c3ccccc3n(Cc3ccccc3)c2c1=O)N1CCN(c2ccccn2)CC1	none
CN(CCc1ccccc1)C(=O)c1ccc(NC(=O)Cc2ccc(NC(=O)C3CCN(C(=O)C4CCCCC4)CC3)cc2)cc1	Vaccinia mCherry inconclusive
CCCCN(CCCC)c1ccc(Cn2ccc3ccccc32)cc1	none (no result: HCV inh)
CC(=O)c1ccc(NC(=O)Nc2ccc(NS(=O)(=O)c3ccc(C)cc3)cc2)cc1	HCV inh 11.2µM, VACV Venus inh inconclusive, Vaccinia mCherry inconclusive
Cc1cc(=O)oc2cc(NC(=O)c3cc([N+](=O)[O-])ccc3N3CCOCC3)ccc12	HCV inh 10µM
Cc1cc(Sc2nc(NC(C)C)nc(NC(C)C)n2)nc(Cl)n1	VACV Venus inh inconclusive, Vaccinia mCherry 7.94µM
Cc1ccc2cccc(O)c2n1	none (no result: HCV inh)
COc1ccc2c(c1)-c1nc(/N=C/c3ccc(O)cc3)sc1CC2	HCV inh inconclusive
